Compounds with a hit are over-represented: about 3.3% of the library has one in this group of screens.
ABHD5 PLIN5 PPI = ABHD5-PLIN5 protein interaction inhibition; inhibition, % at 4 µM; Q00G26+Q8WTS1; hit rate 0.78% among 360,000; AID 602281; Split G. princeps luciferase complementation, luminescence, 4 h;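 active = inhibition above the mean inhibition across every tested compound plus 3 SD, cut at about 22% in these data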;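 note: 0% = DMSO only wells and the 100% control is not disclosed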
PRMT1 inh = PRMT1 (human) inhibition, primary screen; Q99873; recombinant PRMT1, activity-based probe fluorescence polarization; inhibition, % at 2.79 µM; hit rate 1.3% among 370,000;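 active = inhibition above about 21% made by adding two undisclosed values, limit read from the data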
Target sequence (Q99873 whole entry, looked up): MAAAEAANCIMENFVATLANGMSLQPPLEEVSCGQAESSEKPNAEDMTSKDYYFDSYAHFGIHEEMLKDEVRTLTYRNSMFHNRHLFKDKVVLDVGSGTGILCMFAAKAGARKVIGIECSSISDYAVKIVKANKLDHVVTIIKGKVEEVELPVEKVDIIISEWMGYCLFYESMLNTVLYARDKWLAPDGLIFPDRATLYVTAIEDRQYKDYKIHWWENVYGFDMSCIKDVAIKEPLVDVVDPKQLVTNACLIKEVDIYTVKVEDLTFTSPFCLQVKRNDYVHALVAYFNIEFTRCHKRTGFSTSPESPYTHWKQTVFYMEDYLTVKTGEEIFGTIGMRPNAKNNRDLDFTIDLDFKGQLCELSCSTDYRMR
rCAG binder = molecules binding r(CAG) RNA repeats. hit rate 1.3% among 370,000. inhibition, % at 3 µM. r(CAG) RNA repeat, TO-PRO-1 dye displacement fluorescence;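 active = inhibition above the plate cutoff, the mean of all test compounds on that plate plus 3 SD, cut at about 35% in these data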;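 note: 0% = DMSO alone and 100% = 100 µM mitoxantrone as full dye displacement; higher means more dye released from RNA so lower well fluorescence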
NOD2-RIPK2 inh = inhibitors of human NOD2-RIPK2 interaction | O43353 | inhibition, % at 4.98 µM | CHO BLA complementation NOD2-RIPK2, CCF4 ratio | AID 624267 | hit rate 0.38% among 360,000; in the data active = inhibition above about 21%;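 note: 0% = vehicle only and 100% = reference blocker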
TLR4 MyD88 comp = blocks binding of human TLR4 to MyD88; AID 861; inhibition, % at 8.4 µM; HeLa CL3-4 TLR4/MyD88 BLA complementation, FRET ratio; hit rate 0.18% among 200,000; in the data active = inhibition above about 25%;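 note: 0% = vehicle and 100% = reference inhibitor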
TLR9-MyD88 inh = TLR9-MyD88 interaction inhibition; Q9NR96+Q99836; CHO BLA complementation TLR9-MyD88, CCF4 FRET ratio; inhibition, % at 4.98 µM; hit rate 0.21% among 340,000;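 active = inhibition above the mean over all tested compounds plus 3 SD, cut at about 21% in these data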;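 note: 0% = DMSO only wells and 100% = clavulanate BLA inhibitor control wells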
Numbers without * were called inactive; x = not tested or not shown.

SMILES	ABHD5 PLIN5 PPI	PRMT1 inh	rCAG binder	NOD2-RIPK2 inh	TLR4 MyD88 comp	TLR9-MyD88 inh
COc1ccc(NC(=S)NNC(=O)COc2ccc(Cl)cc2Cl)cc1	-8	24*	22	-14	3	5
Cc1cc(NS(=O)(=O)c2ccc(NC(=O)Nc3cccc(Cl)c3)cc2)no1	-2	0	68*	1	6	-4
CN(C)c1ccc(N2C(=O)CSC2=S)cc1	-22	23*	16	-1	-7	-1
O=C1C=CC(=O)C(C2=C3C(=O)N(CCc4ccccc4)CC(=O)N3CCC2)=C1	x	88*	11	x	3	x
Cc1noc(C)c1S(=O)(=O)Nc1ccc2c(c1)C(=O)N([C@H](C)CO)C[C@H](C)[C@@H](CN(C)C(=O)CCCN(C)C)OCCCC[C@@H](C)O2	-12	-5	2	-11	x	5
O=C1/C(=C\c2cccc(O)c2)SC(=S)N1Cc1ccccc1	-5	3	25	-8	x	-7
CC1=CC(C)(C)Nc2ccc(OC(=O)C(Cc3ccccc3)N3C(=O)c4ccccc4C3=O)cc21 (configuration not stated)	0	1	-1	-7	-7	6
COc1ccccc1C(=O)NNC(=O)c1ccccc1[N+](=O)[O-]	0	4	6	-6	-4	9
O=C(NNc1cc(Br)c(O)c(Br)c1)c1ccccc1	21	23*	8	3	-2	-11
CCOC(=O)C1=Nc2ccccc2C1=[N+]=[N-]	14	6	0	-6	-12	-3
c1ccc2c(c1)N=C(N1CCN(Cc3ccc4c(c3)OCO4)CC1)c1ccccc1S2	x	0	5	x	x	x
CCC(=O)N(CCc1ccc(S(N)(=O)=O)cc1)C1CC(=O)N(c2ccc(OC)cc2)C1=O (configuration not stated)	-3	0	8	-13	-15	-10
Cc1nn(-c2ccccc2)c(C)c1NC(=O)COc1ccc2ccccc2c1	1	4	-2	49*	-5	8
COC(=O)CC1C(=O)NCCN1C(=O)c1cc([N+](=O)[O-])ccc1Cl (configuration not stated)	-3	2	-1	1	x	-1
O=C(Cn1c(=O)n(Cc2ccco2)c(=O)c2c3c(sc21)CCCCC3)Nc1ccccc1	66*	24*	29	11	15	4
C1=CC2c3ccccc3NC(c3ccncc3)C2C1 (configuration not stated)	3	23*	28	-4	7	-4
CC(=O)Nc1ccc(S(=O)(=O)NCC(=O)N2CCN(S(=O)(=O)c3cccs3)CC2)cc1	-15	24*	3	-10	x	1
CCCCCCCCCCCC(=O)NC(C(=O)OCC)C(O)c1cccc([N+](=O)[O-])c1 (configuration not stated)	2	0	1	-2	0	2
COCc1cc(=O)n2[nH]c(C(C)(C)C)cc2n1	-1	3	-2	0	x	3
O=C(Nc1nnc(CSCc2ccccc2F)s1)c1cccc([N+](=O)[O-])c1	10	-1	46*	-13	-7	6
O=C(NCCC1CCCCN1S(=O)(=O)c1ccccc1)C(=O)NCc1cccnc1 (configuration not stated)	-6	-3	-5	-8	x	-4
COc1ccccc1Cn1c(=S)[nH]c2cc(C(=O)N3CCCC(C)C3)ccc2c1=O (configuration not stated)	1	2	6	-9	x	-2
Cc1cccc(CSC(Nc2ccc(F)cc2)=C(C#N)C#N)c1	-1	1	40*	3	-3	-5
O=C(COC(=O)c1cccc(S(=O)(=O)N2CCCCC2)c1)NCc1ccccc1	9	-1	-3	3	x	-14
CC[C@]12c3[nH]c4ccc(OC)cc4c3CCN1C(=O)C(CC(=O)NC(C)(C)C)C[C@@H]2C(=O)N1CCN(C(=O)c2ccco2)CC1 (some centres not stated)	-3	0	3	-3	x	0
COC(=O)[C@]12C[C@H](CC(=O)N3CCOCC3)C(=O)N(Cc3cccc4ccccc34)C1=C[C@H](C1CCCC1)O[C@@H]2C	x	-4	4	x	x	x
O=C(Nc1ccc(Cl)cc1)NC1CCCC1Cc1ccco1 (configuration not stated)	49*	x	x	-3	6	2
Cc1cc(O)c(C=O)c2c1C(=O)Oc1c(CO)c(O)c3c(c1O2)C(O)OC3=O (configuration not stated)	73*	x	x	-31	-11	-2

Bioassay records as filed in PubChem.
